ALOX15B inhib: qHTS Assay for Inhibitors of 15-hLO-2 (15-human lipoxygenase 2); purified 15hLO-2, xylenol orange hydroperoxide absorbance; 110,000 tested, 0.56% active; Potency, µM (highest dose often 57.1 µM), for the others: at the top dose activity change, negative = inhibition, usual class: inhibitors; Polyunsaturated fatty acid lipoxygenase ALOX15B (Homo sapiens), O15296; further: nearly all actives have a fitted effect of over 60% in size
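Purified human 15hLO-2 (50 nM final) preincubated with compounds 15 min at room temperature in 25 mM Hepes pH 7.5, 0.01% Triton X-100, then 45 uM arachidonic acid added for 90 min; hydroperoxide detected via ferrous/xylenol orange, 573/405 nm absorbance ratio.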
ALOX15 inhib: qHTS Assay for Inhibitors of 15-hLO (15-human lipoxygenase); purified 15hLO-1, xylenol orange hydroperoxide absorbance; Potency, µM (titrated, usually from 57.1 µM), for inactives: top-dose activity change, negative = inhibition, actives largely listed as inhibitors; 74,000 tested, 1.4% active; further: nearly all actives have a fitted effect of over 55% in size
Target sequence (P16050 whole entry, looked up): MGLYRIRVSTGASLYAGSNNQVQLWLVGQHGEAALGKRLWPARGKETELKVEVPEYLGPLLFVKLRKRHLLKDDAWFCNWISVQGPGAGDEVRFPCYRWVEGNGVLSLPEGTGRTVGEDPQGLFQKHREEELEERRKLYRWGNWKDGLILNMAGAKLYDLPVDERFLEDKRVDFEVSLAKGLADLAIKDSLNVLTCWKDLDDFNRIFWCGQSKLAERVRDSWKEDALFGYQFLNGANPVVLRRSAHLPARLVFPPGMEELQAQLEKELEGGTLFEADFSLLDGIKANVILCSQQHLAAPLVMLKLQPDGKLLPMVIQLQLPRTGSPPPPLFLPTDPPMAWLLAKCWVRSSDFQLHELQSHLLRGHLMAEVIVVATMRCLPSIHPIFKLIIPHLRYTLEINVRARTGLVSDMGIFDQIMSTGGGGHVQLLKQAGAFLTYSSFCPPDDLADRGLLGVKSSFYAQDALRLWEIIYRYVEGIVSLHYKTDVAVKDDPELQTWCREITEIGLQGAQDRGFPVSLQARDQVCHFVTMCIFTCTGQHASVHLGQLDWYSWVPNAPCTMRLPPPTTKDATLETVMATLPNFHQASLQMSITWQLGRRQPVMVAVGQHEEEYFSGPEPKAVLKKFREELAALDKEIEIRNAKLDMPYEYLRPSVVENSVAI
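Purified human 15hLO-1 (40 nM) in 25 mM Hepes pH 7.5, 0.01% Triton X-100, preincubated 15 min RT with compound, then 50 uM arachidonic acid for 6 min. Hydroperoxide read by ferrous/xylenol orange, 30 min; 573/405 nm absorbance ratio gave progress.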
* = called active by the depositor; ? = inconclusive; / = not tested or not shown; [ ] = dose if it differs, or a comment. Only a selection was taken, and hits are over-represented in it overall. The call rests on the fitted dose curve; in most records, active means well fitted inhibition curve with a large enough effect; inconclusive means small, poorly fitted or top-dose-only effect; inactive means no such curve, though single readings can be large or run the other way. On the % scale 0 is the no-effect control and ±100 the full control effect; potency means the concentration at half of the fitted maximal effect.

SMILES | ALOX15B inhib | ALOX15 inhib
c1csc(CNc2cc(-c3ccoc3)ncn2)c1 | 7.2% | 15.9%
COc1ccc(C(=O)Nc2nc3c(s2)Cc2cc(OC)ccc2-3)cc1 | -1.6% | /
COc1ccc(CNc2nc(-c3ccc(C(=O)N(C)C)cc3)nc3ccccc23)c(OC)c1 | 17.3% | ?
CC(=O)N(c1ccc2oc(=O)sc2c1)S(=O)(=O)c1cccs1 | -7.2% | 10µM*
COC(=O)CSCc1nc2ccccc2[nH]c1=O | / | 12.6µM*
CCOC(=O)c1nn(-c2ccc(C)c(C)c2)c(=O)c2c(N)scc12 | -20.6% | /
C=CCOc1ccc2cccc(/C=N/NC(=O)c3cc4cc([N+](=O)[O-])ccc4s3)c2c1 | 10µM* | /
COc1ccc(CCCn2ncc3c2nc(N)n2nc(-c4ccco4)nc32)cc1 | -3.5%[0.0915 µM] | /
COc1ccc(OC)c(C2CC(=O)NC(SC)=C2C#N)c1 (configuration not stated) | -4.1% | /
Cc1ccc(C2C(C#N)=C(N)SC(N)=C2C#N)c(C)c1 | 12.6µM* | ?
Cc1ccc(C(=O)NC(=S)Nc2ccc(Oc3ccc(Cl)cc3)cc2)cc1 | 12.6µM* | /
CC(C)(C)c1cc(C(c2cccnc2)N2CCN(CCO)CC2)cc(C(C)(C)C)c1O (configuration not stated) | 18.8% | ?
CC[N+](CC)(CCNC(=O)C(=O)NCC[N+](CC)(CC)Cc1ccccc1Cl)Cc1ccccc1Cl | 22.6% | -11.7%[25.6 µM]
COc1cc(C2C(C#N)=C(C)NC3=C2C(=O)c2ccccc23)cc(OC)c1OC (configuration not stated) | 12.4%[11.4 µM] | -23.3%
O=[N+]([O-])c1ccc(CSc2ncnc3c2ncn3[C@@H]2O[C@@H](CO)[C@@H](O)[C@H]2O)cc1 | -6.3% | 0.2%
COc1cc(C2CC(=O)N3CN(c4ccccc4C)CSC3=C2C#N)cc(OC)c1OC (configuration not stated) | ? | 3.98µM*
Cc1ccc(N=Nc2c(O)ccc3cc(S(=O)(=O)O)ccc23)cc1 | -6.2%[11.4 µM] | -7.7%[11.4 µM]
CCOC(=O)c1nn(-c2ccc(OC)cc2)c(=O)c2c(N)scc12 | -16.7%[11.4 µM] | 7.94µM*
Cc1nnc2n(-c3ccccc3)c(=O)c3c4c(sc3n12)COC(C)(C)C4 | -4.9% | /
CN1[C@H](Cc2ccccc2)C=C[C@]1(C)C(=O)NCC1CC1 | -2.5% | -16.8%
CCNc1oc(-c2cccc3ccccc23)nc1C#N | -10.8% | /
Cc1ccc(S(=O)(=O)Nn2c(C)ccc2C)cc1 | ? | 20µM*
C=CCNc1oc(-c2cccc3ccccc23)nc1C#N | 6.5%[2.29 µM] | 0.501µM*
c1ccc([P+](CC[P+](c2ccccc2)(c2ccccc2)c2ccccc2)(c2ccccc2)c2ccccc2)cc1 | 17.4%[11.4 µM] | 5.7%[11.4 µM]
Nc1nc(N)c(N=Nc2ccc(C(=O)O)c(O)c2)c(N)n1 | -4.0%[11.4 µM] | -11.8%[11.4 µM]
SMILES | ALOX15B inhib | ALOX15 inhib
CCCCCCCC(=O)OCCOC(=O)CCCCCCC | 10.6%[0.0915 µM] | /
O=[N+]([O-])c1ccc(Cl)c(C2Nc3cccc4cccc(c34)N2)c1 | 12.6µM* | /
Cc1ccc(/C=c2\sc3n(c2=O)CN(c2ccc(Br)cc2)CN=3)o1 | -25.8% | /
CCCCCCc1c(C[C@H](N)C(=O)O)o[nH]c1=O | 9.8% | -4.1%[25.6 µM]
O=C(O)C/C(=C\c1ccco1)C(=O)O | -4.1%[11.4 µM] | 0.4%[11.4 µM]
CN(C)CCCN=c1c2ccccc2n(C)c2[nH]c(=O)n(C)c(=O)c12 | -3.1%[11.4 µM] | 7.7%[11.4 µM]
Cc1ccc(CNC(=O)c2cccc(OCc3c(C)noc3C)c2)cc1 | -1.2% | 2.9%
O=C(c1ccncc1)N1CCC2(CC1)CN(c1ncccn1)C2 | -1.8% | -3.6%
c1cncc(-c2nn3c(Cn4cnc5ccccc54)nnc3s2)c1 | 3.6% | 3.98µM*
Cn1c(/N=C/c2c(O)ccc3ccccc23)nc2ccccc21 | ? | 3.98µM*
O=c1c(-c2ccccc2)coc2cc(O)cc(O)c12 | 4.8% | 3.16µM*
CC1=C(C(=O)Nc2ccccc2)C(c2ccco2)NC(=S)N1 (configuration not stated) | -2.9% | /
N#CC1=C2SCN(c3ccccc3)CN2C(=O)CC1c1c(Cl)cccc1Cl (configuration not stated) | 7.94µM* | 3.16µM*
CC(=O)S[C@@H]1CC2=CC(=O)CC[C@@]2(C)[C@H]2CC[C@]3(C)[C@H](CC[C@@]34CCC(=O)O4)[C@H]12 | -5.4% | -5.6%
O=C(OC1CCCCC1)c1ccc(NC(=O)C2CCCCC2)cc1 | 2.3% | /
Cc1cccc(C)c1NC(=O)CN1CCN(CCCC(c2ccc(F)cc2)c2ccc(F)cc2)CC1 | 47.7%[25.6 µM] | 4.3%[25.6 µM]
O=c1c(-c2ccc(O)cc2)coc2cc(O)ccc12 | -15.2%[0.0915 µM] | 4.9%
C[C@H](CCC(=O)NN)[C@@H]1CC[C@@H]2[C@H]3CC[C@H]4C[C@@H](O)CC[C@@]4(C)[C@@H]3CC[C@]21C | 34.9%[11.4 µM] | 10.5%[11.4 µM]
Cc1ccsc1C1NC(=O)c2c(sc3c2CCN(C)C3)N1 (configuration not stated) | 13.2% | ?
CC1CC2C3CCC4=CC(=O)C=C[C@@]4(C)[C@]3(F)C(O)C[C@]2(C)[C@]1(O)C(=O)CO (some centres not stated) | -5.7% | 5.2%
CCOc1cccc(C=Nc2cc(C)cc(C)c2O)c1O | 12.6% | 10µM*
COc1cccc(C2C(C#N)=C(N)Oc3cc(C)[nH]c(=O)c32)c1OC (configuration not stated) | -2.9% | /
NC(=S)NNc1cc(Cl)cc(Cl)c1 | 2.51µM* | /
C[C@@H]1CC2C3CCC4=CC(=O)C=CC4(C)[C@@]3(F)[C@@H](O)CC2(C)[C@@]1(O)C(=O)CO (some centres not stated) | -3.8%[0.0915 µM] | /
c1cncc(CNc2nc(-c3ccoc3)nc3ccccc23)c1 | -2.3% | ?
SMILES | ALOX15B inhib | ALOX15 inhib
O=C(Nc1ccccc1)C1=C(O)CC(c2ccco2)CC1=Nc1ccccc1 (configuration not stated) | / | 3.16µM*
C=CC(C1=CC(=O)C(OC)=CC1=O)c1ccccc1 (configuration not stated) | 20µM* | 3.16µM*
Cc1occc1-c1nnc(SCc2cc(=O)n3cc(Br)ccc3n2)n1C | -13.2% | ?
COc1ccccc1N1CSC2=C(C#N)C(c3ccc(SC)cc3)CC(=O)N2C1 (configuration not stated) | 20µM* | 3.16µM*
COc1cccc(C=Nc2ccc3c(c2)OCCO3)c1O | 4.5%[2.29 µM] | -3.9%
Cc1noc(NS(=O)(=O)c2cccc3c(N(C)C)cccc23)c1C | 14.4% | -39.5%[25.6 µM]
O=C(Cl)c1c(Cl)cccc1Cl | -5.1% | -18.9%
Cc1ccc(S(=O)(=O)Oc2ccc(N=Nc3ccc(-c4ccc(N=Nc5c(O)ccc6cc(S(=O)(=O)O)cc(S(=O)(=O)O)c56)c(C)c4)cc3C)cc2)cc1 | 3.16µM* | ?
O=S(=O)(c1ccccc1)N1CCC[C@@]2(CCN(c3cccc(-c4ccccc4)c3)C2)C1 | -21.9% | ?
CCN1CCC2(CC1)C(C#N)=C(N)Oc1c2sc2nc(C)cc(C)c12 | 6.4% | 25.1µM*
Cc1sc2c(c1C)c(=O)n(-c1ccccc1)c1nnc(C)n21 | -8.9% | 3.16µM*
CC(=O)O[C@H]1C[C@H]2CC[C@@H]3[C@H]4C[C@@H]([N+]5(C)CCCCC5)[C@@H](OC(C)=O)[C@]4(C)CC[C@@H]3[C@@]2(C)C[C@@H]1[N+]1(C)CCCCC1 | 13.0% | -14.7%[25.6 µM]

Screening results (PubChem BioAssay)
